PubChem BioAssay AID624156 (Broad Institute, 2012)
The campaign covered roughly 46,000 compounds. About 900 (2%) were called active. About 1% were inconclusive and are not listed. No stated cut-off is given here; in the data, active means ROS induction above about 79% (passing the limit was not always enough); inconclusive means no clear call, values can overlap the other calls. For the sample, actives were picked, then their nearest neighbours and some compounds at random.

Assay: ROS inducers in U2OS cancer cells, primary screen, cell-based, H2DCF-DA fluorescence (AID 624156);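 further: 0% = DMSO vehicle median and 100% = reference compound median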
Conditions: at 10 µM, hits give high values
With C[C@H](CO)N1C[C@H](C)[C@H](CN(C)C(=O)Nc2ccc(C(F)(F)F)cc2)Oc2ccc(NS(=O)(=O)c3cn(C)cn3)cc2CC1=O the ROS induction (% of piperlongumine) was 125% (active). In the case of N#CCC(=O)N(Cc1ccccc1)C(=O)Nc1cccc(F)c1, the ROS induction (% of piperlongumine) is reported as -15.5% (inactive). For CCCNC(=O)Cn1c(=O)c2cccn2c2ccccc21, the ROS induction (% of piperlongumine) was -9.02% (inactive). In the case of COCCOC(=O)N1C(=O)[C@@]2(c3cc(C#CCC(C(=O)OC)C(=O)OC)ccc31)[C@H](c1ccc(OCCO)cc1)N1[C@H](c3ccccc3)[C@H](c3ccccc3)OC(=O)[C@H]1[C@@H]2C(N)=O, the ROS induction (% of piperlongumine) is reported as 166% (active). With C[C@@H]1CN([C@H](C)CO)C(=O)Cc2cc(NC(=O)Cc3cn(C)c4ccccc34)ccc2O[C@@H]1CN(C)S(=O)(=O)c1ccccc1 the ROS induction (% of piperlongumine) was 18.9% (inactive). With O=C(Nc1ccccc1Cl)c1ccccc1S(=O)(=O)c1ccccc1[N+](=O)[O-] the ROS induction (% of piperlongumine) was 134% (active). In the case of Cc1ccccc1NC(=O)NC(=O)CC#N, the ROS induction (% of piperlongumine) is reported as -16.4% (inactive). For C[C@H](CO)N1C[C@H](C)[C@H](CN(C)C(=O)NC2CCCC2)Oc2ncc(-c3ccc(F)cc3)cc2C1=O, the ROS induction (% of piperlongumine) was 14.3% (inactive). With CC1CCC(NC(=O)c2ccccc2C(=O)O)CC1 (stereo unspecified) the ROS induction (% of piperlongumine) was -7.64% (inactive). With C[C@@H]1CCCCO[C@H](CN(C)Cc2ccncc2)[C@@H](C)CN([C@H](C)CO)C(=O)c2cc(NS(C)(=O)=O)ccc2O1 the ROS induction (% of piperlongumine) was -7.81% (inactive). With COc1ccc(CNCC2(c3ccccc3)CCCC2)cc1 the ROS induction (% of piperlongumine) was 4.91% (inactive). In the case of COc1ccc(C2NNC(=S)S2)cc1 (stereo unspecified), the ROS induction (% of piperlongumine) is reported as -8.92% (inactive). In the case of CC(=NCc1ccco1)C1=C(O)c2ccccc2C1=O, the ROS induction (% of piperlongumine) is reported as 146% (active). In the case of Cc1nn(C)cc1C(=O)c1ccccc1, the ROS induction (% of piperlongumine) is reported as 36.5% (inactive). With O=C(CSc1nc(-c2cccs2)cc(C(F)(F)F)n1)OCCCc1ccccc1 the ROS induction (% of piperlongumine) was 1.26% (inactive). In the case of CC1C=CCC2C(=O)N(c3cccc(Cl)c3)C(=O)C12 (stereo unspecified), the ROS induction (% of piperlongumine) is reported as -5.69% (inactive). In the case of C[C@H]1CN([C@@H](C)CO)C(=O)Cc2cc(NS(=O)(=O)c3cccs3)ccc2O[C@@H]1CN(C)Cc1ccc(Oc2ccccc2)cc1, the ROS induction (% of piperlongumine) is reported as 92.6% (active). For NC(=O)c1c(NC(=O)c2cnn3c(C(F)F)cc(-c4ccccc4)nc23)sc2c1CCCC2, the ROS induction (% of piperlongumine) was 12.4% (inactive). With COC(=O)c1sccc1NC(=O)Cc1noc2ccc(C)cc12 the ROS induction (% of piperlongumine) was -3.41% (inactive). With O=C1O[C@H](c2ccccc2)[C@H](c2ccccc2)N2[C@H]1[C@@H](C(=O)N1CCN(c3ncccn3)CC1)[C@]1(C(=O)Nc3ccccc31)[C@H]2c1ccc(OCCO)cc1 the ROS induction (% of piperlongumine) was 69.8% (inactive). For C[C@@H]1CCCCO[C@@H](CN(C)Cc2ccncc2)[C@@H](C)CN([C@H](C)CO)C(=O)c2cc(NS(=O)(=O)c3cccs3)ccc2O1, the ROS induction (% of piperlongumine) was 104% (active). For CN1CCN(CC(O)COc2ccc3ccccc3c2)CC1 (stereo unspecified), the ROS induction (% of piperlongumine) was -2.48% (inactive). With C=CC[C@]1(C(=O)NCC(O)CO)N=C(c2ccc(OCCCO)cc2)O[C@H]1c1ccccc1 (stereo partly specified) the ROS induction (% of piperlongumine) was 30.5% (inactive). For Cc1ccc(S(=O)(=O)N(CC(=O)Nc2ccc3c(c2)OCCO3)C2CCCCC2)cc1, the ROS induction (% of piperlongumine) was 7.86% (inactive). For O=S(=O)(NCc1csc(-c2cccnc2)n1)c1ccc2c(c1)CCCC2, the ROS induction (% of piperlongumine) was 5.59% (inactive). For COC(=O)/C=C1\SC(=NC(=O)c2ccc(F)cc2)NC1=O, the ROS induction (% of piperlongumine) was 1.03% (inactive).
